Results from PubChem BioAssay AID1851 (National Center for Advancing Translational Sciences (NCATS), 2009).
Screen size: about 16,000 compounds; about 5,100 (32%) were called active. Not shown: some 25% with an inconclusive outcome. The call rests on the fitted dose curve; in most records, active means well fitted curve in the direction sought with a large enough effect; inconclusive means small, poorly fitted or top-dose-only effect, or effect the other way; inactive means no such curve, though single readings can be large or run the other way. Some of the results follow.

target: Cytochrome P450 3A4 (Homo sapiens) (UniProt P08684); test: Cytochrome panel assay with activity outcomes; settings: recombinant CYP, pro-luciferin dealkylation, luminescence, p450-cyp3a4; series mostly up to 57.1 µM; activity, negative = inhibition: at the top concentration
On the % scale 0 is the no-effect control and ±100 the full control effect.

Sequence of Cytochrome P450 3A4 (Homo sapiens) (P08684 whole entry, looked up): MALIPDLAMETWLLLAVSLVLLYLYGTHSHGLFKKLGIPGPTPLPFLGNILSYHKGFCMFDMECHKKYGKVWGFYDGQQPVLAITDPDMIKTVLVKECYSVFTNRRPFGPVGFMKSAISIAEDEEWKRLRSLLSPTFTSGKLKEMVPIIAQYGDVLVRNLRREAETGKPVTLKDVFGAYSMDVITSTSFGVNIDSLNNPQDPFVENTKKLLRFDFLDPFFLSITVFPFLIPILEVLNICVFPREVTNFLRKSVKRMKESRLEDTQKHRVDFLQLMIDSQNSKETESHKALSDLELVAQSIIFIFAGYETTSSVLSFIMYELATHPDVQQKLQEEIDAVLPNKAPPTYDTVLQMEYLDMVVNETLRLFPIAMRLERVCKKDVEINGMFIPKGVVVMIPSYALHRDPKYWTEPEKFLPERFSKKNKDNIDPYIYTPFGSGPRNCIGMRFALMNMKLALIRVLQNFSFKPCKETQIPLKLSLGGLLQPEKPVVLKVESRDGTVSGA

activity, negative = inhibition, inactive:
CC(=O)N1CCC2(CCCN(c3ncccn3)C2)CC1 5.39%
COc1nnc(OC)c2ccccc12 3.31%
N=C(N)SCc1cccc(-c2nc3ccccc3c(=O)o2)c1 -20.1% [at 11.4 µM]
N=C1CCC[C@@H]1C(=S)SCCC(N)=O -30.7% [at 11.4 µM]
CSc1nc(C)cc(Nc2ccc(O)c(CN3CCOCC3)c2)n1 0.709% [at 11.4 µM]
c1ccc2c(CSCc3cccc4ccccc34)cccc2c1 -3.97% [at 11.4 µM]
N=C(N)SCCCN -9.75% [at 11.4 µM]
COc1ccc(/C=C/C(=O)c2ccoc2)cc1 -1.98%
Nc1ncnc2c1nc(-c1ccccc1)n2[C@H]1O[C@@H](CO)[C@@H](O)[C@H]1O -3.38% [at 11.4 µM]
Cc1c(Br)cc(C(=O)NC2CCCCC2)c(C)c1C -5.25% [at 2.29 µM]
CC(C)Oc1ccc(C2CC(=O)NC3=C2C(=O)CCC3)cc1 (configuration not stated) -29.8%
O=S(=O)(C=C(c1ccccc1)c1ccccc1)c1ccccc1 3.56%
COc1cc2ccc(=O)oc2cc1O -6.97% [at 25.6 µM]
Cc1cc(C)nc(NC(=O)c2cccc([N+](=O)[O-])c2C)n1 -28.1%
O=S(=O)(c1ccccc1)N1CCC2(CC1)CN(Cc1nccs1)C2 22.3%
Cc1ccc(-n2c3c(c(=O)[nH]c2=O)C(NS(=O)(=O)c2ccc(C)cc2)(C(F)(F)F)C(=O)N3)cc1 (configuration not stated) -13.8%
O=S(=O)(c1ccccc1)N1CCC2(CCN(Cc3ccccc3)CC2)CC1 -5.59%
C[C@@H]1C(=O)N(C)C(=O)c2nc[nH]c21 -3.89%
CC(C)CSC[C@@H]1O[C@H](n2cnc3c(N)nccc32)[C@H](O)[C@@H]1O -25.4% [at 11.4 µM]
Cc1cccc(N(CC(=O)N2CCOCC2)S(C)(=O)=O)c1 -0.837%
Cc1ccc(Sc2c([N+](=O)[O-])ncn2C)cc1 11.7% [at 2.29 µM]
CCOC(=O)N1CCN(c2nc(-c3ccco3)cc(C(F)(F)F)n2)CC1 -18%
Cc1cccc(OCC(=O)N2CCC(N3CCCCCC3)CC2)c1 -29.2%

AC50, active:
Cc1ccc(Cc2cnc(NC(=O)c3cccs3)s2)cc1 7.94 µM
Fc1cccc(Cl)c1CSc1ncn[nH]1 4.47 µM
COc1ccc(CCNC(=O)C2CCCN(Cc3nc(-c4cccc(Cl)c4)oc3C)C2)cc1OC (configuration not stated) 2 µM
Cc1ncsc1C(=O)N1N=C2/C(=C/c3ccccc3)CCCC2C1c1ccccc1 (configuration not stated) 5.01 µM
CC(C)(C)NC(=O)CSc1nnc(Cc2ccc3c(c2)OCO3)n1C1CCCCC1 0.447 µM
O=C(c1cccc(F)c1)N1CCC[C@@]2(CCN(Cc3nccs3)C2)C1 7.94 µM
Cc1ccc(CN2CC34C=CC(O3)C(C(=O)NCc3ccco3)C4C2=O)cc1 (configuration not stated) 8.91 µM
N#Cc1ccc(CN2CCCC3(CCN(S(=O)(=O)c4ccccc4)CC3)C2)cc1 3.16 µM
COc1ccccc1Cn1nnc2c(=O)[nH]c(C3CCN(C(=O)c4ccc(C)cc4)CC3)nc21 1.58 µM
OC(c1ccccc1)(c1ccc(F)cc1)C(c1ccccc1)N1CCOCC1 (configuration not stated) 3.98 µM
COc1ccc(C(C(=O)NC2CCCCC2)N(C(=O)c2sc(C)nc2C)c2ccc(OC)cc2)cc1 (configuration not stated) 12.6 µM
CCN(CC)S(=O)(=O)c1ccc(OC)c(NC(=O)c2cc([N+](=O)[O-])ccc2Cl)c1 12.6 µM
CNc1ncncc1-c1ccccc1C 0.631 µM
O=C(Cc1cccs1)N1CCC(c2nc3c(nnn3Cc3ccccc3Cl)c(=O)[nH]2)CC1 3.16 µM
COCCNc1ncncc1-c1c(C)noc1C 5.01 µM
Cc1ccccc1NS(=O)(=O)c1cc(C(=O)Nc2cccc(N(C)S(C)(=O)=O)c2)ccc1C 1 µM
CCC1CCCCN1CCn1c(=S)[nH]c2cc(OC)c(OC)cc2c1=O (configuration not stated) 14.1 µM
Cc1ccc(C(=O)N2CCN(C3c4cccc5cccc(c45)C3NS(=O)(=O)c3ccccc3)CC2)cc1 (configuration not stated) 0.0355 µM
N#Cc1ccc(CN2CC[C@@]3(CCCN(C(=O)c4cc(C(F)(F)F)cc(C(F)(F)F)c4)C3)C2)cc1 5.01 µM
CCCCSc1nc(C)cc(NC(=S)Nc2ccc(OC)cc2)n1 7.08 µM
COc1ccc(OC)c(C2C(C(=O)Nc3nc4ccccc4s3)=C(C)NC3=C2C(=O)CCC3)c1 (configuration not stated) 2.24 µM
CC(=O)N=c1sccn1CC(=O)c1ccc([N+](=O)[O-])cc1 4.47 µM
Cc1[nH]c(=O)c(C(=O)/C=C/c2ccccc2F)c2c1CCCC2 11.2 µM
Cc1ccccc1-n1nc2c(c1NC(=O)c1c(-c3ccccc3Cl)noc1C)CSC2 1.12 µM
